Counter-ions that a name gives are not always drawn.
What follows are compounds tested on Mel-DCC-11-R (assay: cell viability relative to DMSO control (fraction of DMSO control); higher = less cytotoxic, active = 0.8 or less). Conditions: 1 µM; 120 h; vemurafenib co-treatment 0 µM.
Protocol: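 Same 315-drug TargetMol library at 1 µM in duplicate, 120 h, ATPlite luminescence normalised to DMSO controls, on the vemurafenib-resistant subline Mel-DCC-11-R cultured alone or with 8 µM vemurafenib co-treatment (Mel-DCC-11-R + V).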

| Structure (SMILES) | cell viability |
| --- | --- |
| Cl.Cl.Cl.Cl.Cl.Cl.Cl.Cl.c1cc(CN2CCCNCCNCCCNCC2)ccc1CN1CCCNCCNCCCNCC1 [AMD 3100 octahydrochloride] | 0.999 (inactive) |
| Cc1nc(Nc2ncc(C(=O)Nc3c(C)cccc3Cl)s2)cc(N2CCN(CCO)CC2)n1.O [Dasatinib monohydrate] | 1.65 (inactive) |
| Cc1nc(Nc2ncc(C(=O)Nc3c(C)cccc3Cl)s2)cc(N2CCN(CCO)CC2)n1 [Dasatinib] | 1.59 (inactive) |
| C=C1CC[C@H](O)C/C1=C/C=C1\CCC[C@]2(C)[C@@H]([C@H](C)/C=C/[C@H](C)C(C)C)CC[C@@H]12 [Vitamin D2] | 1 (inactive) |
| CC[C@]1(O)C[C@H]2CN(CCc3c([nH]c4ccccc34)[C@@](C(=O)OC)(c3cc4c(cc3OC)N(C=O)[C@H]3[C@@](O)(C(=O)OC)[C@H](OC(C)=O)[C@]5(CC)C=CCN6CC[C@]43[C@@H]65)C2)C1.O=S(=O)(O)O [Vincristine sulfate] | 0.455 (active) |
| Cc1cn(-c2cc(NC(=O)c3ccc(C)c(Nc4nccc(-c5cccnc5)n4)c3)cc(C(F)(F)F)c2)cn1 [Nilotinib] | 1.15 (inactive) |
| CCNC(=O)[C@@H]1CCCN1C(=O)[C@H](CCCN=C(N)N)NC(=O)[C@H](CC(C)C)NC(=O)[C@@H](CC(C)C)NC(=O)[C@H](Cc1ccc(O)cc1)NC(=O)[C@H](CO)NC(=O)[C@H](Cc1c[nH]c2ccccc12)NC(=O)[C@H](Cc1cnc[nH]1)NC(=O)[C@@H]1CCC(=O)N1 [Leuprorelin Acetate] | 0.854 (inactive) |
| CCc1c2c(nc3ccc(OC(=O)N4CCC(N5CCCCC5)CC4)cc13)-c1cc3c(c(=O)n1C2)COC(=O)[C@]3(O)CC.Cl.O.O.O [Irinotecan hydrochloride trihydrate] | 1.32 (inactive) |
| COc1cccc2c1C(=O)c1c(O)c3c(c(O)c1C2=O)C[C@@](O)(C(=O)CO)C[C@@H]3O[C@H]1C[C@H](N)[C@@H](O)[C@H](C)O1.Cl [Epirubicin hydrochloride] | 0.426 (active) |
| COC(=O)Nc1nc2ccc(C(=O)c3cccs3)cc2[nH]1 [Nocodazole] | 0.823 (inactive) |
| CC(O)(P(=O)([O-])O)P(=O)([O-])O.[Na+].[Na+] [Sodium etidronate] | 0.787 (active) |
| COC(=O)N[C@@H](C)CNc1nccc(-c2cn(C(C)C)nc2-c2cc(Cl)cc(NS(C)(=O)=O)c2F)n1 [Encorafenib] | 0.802 (inactive) |
| COc1cc([C@@H]2c3cc4c(cc3[C@@H](O[C@@H]3O[C@@H]5CO[C@@H](C)O[C@H]5[C@H](O)[C@H]3O)C3COC(=O)C32)OCO4)cc(OC)c1O (stereo not given in full) [Etoposide] | 1.26 (inactive) |
| CC(=O)c1c(C)c2cnc(Nc3ccc(N4CCNCC4)cn3)nc2n(C2CCCC2)c1=O.Cl [Palbociclib hydrochloride] | 1.46 (inactive) |
| CCc1cnn2c(NCc3ccc[n+]([O-])c3)cc(N3CCCC[C@H]3CCO)nc12 [Dinaciclib] | 0.062 (active) |
| O=c1[nH]c(=O)n([C@H]2C[C@H](O)[C@@H](CO)O2)cc1C(F)(F)F [Trifluridine] | 1.24 (inactive) |
| O=c1cc(-c2ccc(O)cc2)oc2cc(O)cc(O)c12 [Apigenin] | 0.972 (inactive) |
| COC(=O)/C=C/C(=O)OC [Dimethyl fumarate] | 1.06 (inactive) |
| CC1(C)O[C@H]2CC(=O)OC[C@]23[C@H]2CC[C@@]4(C)[C@H](c5ccoc5)OC(=O)[C@H]5O[C@]54[C@]2(C)C(=O)C[C@@H]13 [Limonin] | 0.857 (inactive) |
| CNC(=O)c1cc(Oc2ccc(NC(=O)Nc3ccc(Cl)c(C(F)(F)F)c3)c(F)c2)ccn1 [Regorafenib] | 0.909 (inactive) |

Same assay, conditions: 1 µM; 120 h; vemurafenib co-treatment 8 µM

| Structure (SMILES) | cell viability |
| --- | --- |
| Cl.Cl.Cl.Cl.Cl.Cl.Cl.Cl.c1cc(CN2CCCNCCNCCCNCC2)ccc1CN1CCCNCCNCCCNCC1 [AMD 3100 octahydrochloride] | 0.984 (inactive) |
| Cc1nc(Nc2ncc(C(=O)Nc3c(C)cccc3Cl)s2)cc(N2CCN(CCO)CC2)n1.O [Dasatinib monohydrate] | 1.54 (inactive) |
| Cc1nc(Nc2ncc(C(=O)Nc3c(C)cccc3Cl)s2)cc(N2CCN(CCO)CC2)n1 [Dasatinib] | 1.58 (inactive) |
| C=C1CC[C@H](O)C/C1=C/C=C1\CCC[C@]2(C)[C@@H]([C@H](C)/C=C/[C@H](C)C(C)C)CC[C@@H]12 [Vitamin D2] | 1.16 (inactive) |
| CC[C@]1(O)C[C@H]2CN(CCc3c([nH]c4ccccc34)[C@@](C(=O)OC)(c3cc4c(cc3OC)N(C=O)[C@H]3[C@@](O)(C(=O)OC)[C@H](OC(C)=O)[C@]5(CC)C=CCN6CC[C@]43[C@@H]65)C2)C1.O=S(=O)(O)O [Vincristine sulfate] | 0.242 (active) |
| Cc1cn(-c2cc(NC(=O)c3ccc(C)c(Nc4nccc(-c5cccnc5)n4)c3)cc(C(F)(F)F)c2)cn1 [Nilotinib] | 1.06 (inactive) |
| CCNC(=O)[C@@H]1CCCN1C(=O)[C@H](CCCN=C(N)N)NC(=O)[C@H](CC(C)C)NC(=O)[C@@H](CC(C)C)NC(=O)[C@H](Cc1ccc(O)cc1)NC(=O)[C@H](CO)NC(=O)[C@H](Cc1c[nH]c2ccccc12)NC(=O)[C@H](Cc1cnc[nH]1)NC(=O)[C@@H]1CCC(=O)N1 [Leuprorelin Acetate] | 0.919 (inactive) |
| CCc1c2c(nc3ccc(OC(=O)N4CCC(N5CCCCC5)CC4)cc13)-c1cc3c(c(=O)n1C2)COC(=O)[C@]3(O)CC.Cl.O.O.O [Irinotecan hydrochloride trihydrate] | 0.937 (inactive) |
| COc1cccc2c1C(=O)c1c(O)c3c(c(O)c1C2=O)C[C@@](O)(C(=O)CO)C[C@@H]3O[C@H]1C[C@H](N)[C@@H](O)[C@H](C)O1.Cl [Epirubicin hydrochloride] | 0.183 (active) |
| COC(=O)Nc1nc2ccc(C(=O)c3cccs3)cc2[nH]1 [Nocodazole] | 0.518 (active) |
| CC(O)(P(=O)([O-])O)P(=O)([O-])O.[Na+].[Na+] [Sodium etidronate] | 0.91 (inactive) |
| COC(=O)N[C@@H](C)CNc1nccc(-c2cn(C(C)C)nc2-c2cc(Cl)cc(NS(C)(=O)=O)c2F)n1 [Encorafenib] | 0.74 (active) |
| COc1cc([C@@H]2c3cc4c(cc3[C@@H](O[C@@H]3O[C@@H]5CO[C@@H](C)O[C@H]5[C@H](O)[C@H]3O)C3COC(=O)C32)OCO4)cc(OC)c1O (stereo not given in full) [Etoposide] | 0.859 (inactive) |
| CC(=O)c1c(C)c2cnc(Nc3ccc(N4CCNCC4)cn3)nc2n(C2CCCC2)c1=O.Cl [Palbociclib hydrochloride] | 1.08 (inactive) |
| CCc1cnn2c(NCc3ccc[n+]([O-])c3)cc(N3CCCC[C@H]3CCO)nc12 [Dinaciclib] | 0.0642 (active) |
| O=c1[nH]c(=O)n([C@H]2C[C@H](O)[C@@H](CO)O2)cc1C(F)(F)F [Trifluridine] | 1.06 (inactive) |
| O=c1cc(-c2ccc(O)cc2)oc2cc(O)cc(O)c12 [Apigenin] | 0.991 (inactive) |
| COC(=O)/C=C/C(=O)OC [Dimethyl fumarate] | 1.13 (inactive) |
| CC1(C)O[C@H]2CC(=O)OC[C@]23[C@H]2CC[C@@]4(C)[C@H](c5ccoc5)OC(=O)[C@H]5O[C@]54[C@]2(C)C(=O)C[C@@H]13 [Limonin] | 1.11 (inactive) |
| CNC(=O)c1cc(Oc2ccc(NC(=O)Nc3ccc(Cl)c(C(F)(F)F)c3)c(F)c2)ccn1 [Regorafenib] | 0.82 (inactive) |

Reference: the supplement of paper PMC12808144
